Assay results reported in PubChem BioAssay (NCI).
“And” between values parts separate entries of the source, which are not always exact repeats. Identical values can stand only once. This is part of a sample that, as a whole, favours compounds with a hit. Of some 79,000 tested, about 15% had one in any assay. The source made the active and inactive calls. No stated cut-off is given here; in the data, active means growth inhibition above about 70%; inactive means the rest.

Experiment: NCI Yeast Anticancer Drug Screen. Data for the mlh1 rad18 strain (AID 175)
Conditions: S. cerevisiae mlh1 rad18 strain growth inhibition, active compounds read high; at 50.0 µM unless noted
Protocol: Growth inhibition of yeast strains with defined genetic alterations is measured as a screen for potential anti-cancer activity. Selected strains with alterations in DNA damage repair or cell cycle control were exposed to compounds and growth inhibition was measured relative to vehicle treated controls. The strain used in this assay is mlh1 rad18

**Q.** Which growth inhibition does the source give for `CN1CCc2nc[nH]c2C1` here?
**A.** The growth inhibition was 10.1% (inactive).

**Q.** For `O=c1[nH]c2nc3ccccc3c(=O)n2nc1Cc1ccccc1`, which growth inhibition is on record?
**A.** The growth inhibition was 0.7% (inactive).

**Q.** Which growth inhibition does the source give for `CO/N=C(/NC(=O)OC)c1ccccc1` here?
**A.** The growth inhibition was -15.3% (inactive).

**Q.** For `Cc1cccc(NC(=O)Nc2ccccc2F)n1`, which growth inhibition is on record?
**A.** Its growth inhibition is -12.1% (inactive).

**Q.** Which growth inhibition does the source give for `CC(C)CCC[C@@H](C)C1CCC2[C@@H]3CCC4C[C@@H](CCC=C(c5cc(Cl)c(O)c(C(=O)O)c5)c5cc(Cl)c(O)c(C(=O)O)c5)CC[C@]4(C)C3CC[C@@]21C` (stereo not given in full) here?
**A.** Its growth inhibition is -45.9% (inactive).

**Q.** For `CCCCCCn1ncc2c(N)ncnc21`, which growth inhibition is on record?
**A.** Its growth inhibition is -1.3% (inactive).

**Q.** With `CCN(CCNS(C)(=O)=O)c1ccc(N)c(C)c1` as the molecule, how does the growth inhibition read?
**A.** Its growth inhibition is -4.05% (inactive) and 6.35% (inactive).

**Q.** For `CC(=O)Nc1ccc(-c2nnc(SCC(=O)Nc3cccc([N+](=O)[O-])c3)o2)cc1`, which growth inhibition is on record?
**A.** Its growth inhibition is 0.4% (inactive).

**Q.** For `COC1=CC2CC(C#N)C2(OC)C=C1` (stereo not given), which growth inhibition is on record?
**A.** The growth inhibition was 1.8% (inactive).

**Q.** With `Cc1ccc(C2=CC=C(c3ccccc3)C2)cc1` as the molecule, how does the growth inhibition read?
**A.** The growth inhibition was 36.6% (inactive).

**Q.** For `COc1cccc(C)c1NC(=O)NCCCl`, which growth inhibition is on record?
**A.** The growth inhibition was 5.05% (inactive).

**Q.** Which growth inhibition does the source give for `C=C(C#N)CSc1c(Cl)c(Cl)c(Cl)c(Cl)c1Cl` here?
**A.** The growth inhibition was 62.6% (inactive).

**Q.** With `c1ccc(Cc2cncc(Cc3ccccc3)c2)cc1` as the molecule, how does the growth inhibition read?
**A.** Its growth inhibition is 9.1% (inactive).

**Q.** For `O=C(NC(CSC(c1ccccc1)(c1ccccc1)c1ccccc1)C(=O)O)OC(c1ccccc1)c1ccccc1` (stereo not given), which growth inhibition is on record?
**A.** The growth inhibition was 96.5% (active).

**Q.** With `C1COC2SC3=C(SC(=C4SC5=C(SCCS5)S4)S3)SC2O1` (stereo not given) as the molecule, how does the growth inhibition read?
**A.** The growth inhibition was 6.9% (inactive).

**Q.** For `NN1CCN(CCO)CC1`, which growth inhibition is on record?
**A.** Its growth inhibition is 21.6% (inactive).

**Q.** Which growth inhibition does the source give for `O=C1NC(=S)N/C1=C\c1ccc(Cl)cc1` here?
**A.** Its growth inhibition is -39.7% (inactive).

**Q.** Which growth inhibition does the source give for `CCOC(=O)c1ccc(N/C(C)=C/C(=O)OC)cc1` here?
**A.** The growth inhibition was 3.55% (inactive).

**Q.** Which growth inhibition does the source give for `O=C(/C=C\c1ccc(Cl)c(Cl)c1)/C=C/c1ccc(Cl)c(Cl)c1` here?
**A.** The growth inhibition was 16.6% (inactive).

**Q.** For `Cc1ccc2[nH]c(C(=O)O)cc2c1`, which growth inhibition is on record?
**A.** Its growth inhibition is 28.1% (inactive).

**Q.** Which growth inhibition does the source give for `CC(=O)OC[C@@]12C[C@H]3C(=O)C(C)(C)C[C@H]3[C@]1(C)[C@@H](OC(C)=O)[C@]1(O)[C@H]([C@@H](OC(=O)c3ccccc3)[C@@H](C)[C@H]1OC(C)=O)[C@H]2OC(C)=O` here?
**A.** Its growth inhibition is -3.15% (inactive).

**Q.** Which growth inhibition does the source give for `Nc1[nH]c(=O)[nH]c(=O)c1[N+](=O)[O-]` here?
**A.** The growth inhibition was -3.15% (inactive).

**Q.** For `CC(O)COC(C)C` (stereo not given), which growth inhibition is on record?
**A.** Its growth inhibition is 19.8% (inactive).

**Q.** Which growth inhibition does the source give for `C/C(=N\NC(N)=O)c1ccc(Br)c2ccccc12` here?
**A.** Its growth inhibition is -1.2% (inactive).

**Q.** Which growth inhibition does the source give for `OC1(c2cccc(C(F)(F)F)c2)CCN(C2CC2c2ccccc2)CC1` (stereo not given) here?
**A.** Its growth inhibition is 81.5% (active).

**Q.** For `O=C(CCC/C(CC(=O)c1ccc(Br)cc1)=N\O)Nc1ccccc1`, which growth inhibition is on record?
**A.** The growth inhibition was 25.7% (inactive).

**Q.** Which growth inhibition does the source give for `N#CCCC(C#N)(CCC#N)C(N)=O` here?
**A.** Its growth inhibition is 1.55% (inactive).

**Q.** Which growth inhibition does the source give for `CCCCNC(=O)/C=C/C(=O)NCCCC` here?
**A.** The growth inhibition was -1.5% (inactive).

**Q.** For `O=C(Cc1ccccc1)NC/C=N/O`, which growth inhibition is on record?
**A.** The growth inhibition was -4.75% (inactive).

**Q.** With `Cc1cn(C2CC3C(COC(c4ccccc4)N3O)O2)c(=O)[nH]c1=O` (stereo not given) as the molecule, how does the growth inhibition read?
**A.** The growth inhibition was 7.15% (inactive).

**Q.** For `O=C1C=C(C2=CC(=O)c3cccc(O)c3C2=O)C(=O)c2c(O)cccc21`, which growth inhibition is on record?
**A.** Its growth inhibition is -4.7% (inactive).

**Q.** Which growth inhibition does the source give for `C=C(c1c(C)cccc1OC(C)=O)c1c(C)cccc1OC(C)=O` here?
**A.** Its growth inhibition is -6.55% (inactive).

**Q.** Which growth inhibition does the source give for `Nc1c(Cl)ccc2c(Cl)ccnc12` here?
**A.** The growth inhibition was 7.55% (inactive).

**Q.** Which growth inhibition does the source give for `O=CC(CO)C(C=O)n1ncc2ccccc21` (stereo not given) here?
**A.** Its growth inhibition is 30.8% (inactive).

**Q.** Which growth inhibition does the source give for `CCCCC1=C(c2ccccc2)/C(=N/Nc2ccc([N+](=O)[O-])cc2[N+](=O)[O-])c2ccccc21` here?
**A.** The growth inhibition was 9% (inactive).

**Q.** With `COC1=CC(=O)C2CC=CC(CC(=O)O)C2(C)C1=O` (stereo not given) as the molecule, how does the growth inhibition read?
**A.** The growth inhibition was 4.5% (inactive).

**Q.** Which growth inhibition does the source give for `COc1ccc2oc(=N)c(C(=O)Nc3ccccc3)cc2c1` here?
**A.** The growth inhibition was -38.4% (inactive).

**Q.** Which growth inhibition does the source give for `CC(C)=CC(=O)CNC(N)=S` here?
**A.** The growth inhibition was 23.9% (inactive).

**Q.** Which growth inhibition does the source give for `O=c1oc2ccccc2cc1O` here?
**A.** Its growth inhibition is 27.1% (inactive).

**Q.** Which growth inhibition does the source give for `CC(=O)Nc1cc(C)cc(CO)c1C` here?
**A.** Its growth inhibition is -26.6% (inactive).
